Measurements reported in article PMC12136788.
Substitutions are numbered along the chain they refer to. In all, about 24,000 sequences were measured (“enrichment r”: median about 0.99, highest 2% from about 3.7 on). The entries come from a sample that favours the highest values as a whole.

T1: UNK ZnF1-3 (human, UniProt Q9C0B0 31-174)
T1 sequence: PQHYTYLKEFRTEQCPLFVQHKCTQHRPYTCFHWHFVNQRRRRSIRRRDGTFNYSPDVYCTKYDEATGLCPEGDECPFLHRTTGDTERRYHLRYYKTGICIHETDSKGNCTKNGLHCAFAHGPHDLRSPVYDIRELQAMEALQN

B1: chr14:23562722:23562723:-_ENSG00000100813_ENST00000605057|hu_mus|FALSE|FALSE (ssRNA)
RNA: GGGAGUUCUACAGUCCGACGAUCUGGCUCAUUUCCUCCCCGAUCUGUGAAUUUGGCUGGAAUGCAGCAUGGGGUGUUGAGUGUUUUUGUAAAUUUUCUAGCAUUAGAGCCCCUUUGAGCCGCUUGACCAGGGCACUCUUCUGCCAACAGAGGAUUGAGCAUCA
B2: 107524198_107526941_663_CDS_ENSMUSG00000028613_ENSMUST00000106731|mouse|control|control (ssRNA)
RNA: GGGAGUUCUACAGUCCGACGAUCGGGAUGAGGCGCGAGUAGUCCCGCUUCACCAGGUCUAUCCUCCGCACCUCGUGUCGGUUCGUGAAGAUCAGAGAUGGGCUCUUGCCGGCUACAGCUUUGCAGUUCUUGGUCAGUGUAUCCCAACAGAGGAUUGAGCAUCA
B3: chr11:72497679:72497680:+_ENSMUSG00000020794_ENSMUST00000021148|mus_mus|motif|central (ssRNA)
RNA: GGGAGUUCUACAGUCCGACGAUCUAUUGCUACAUCCAAUCCAAGAGAUGGGUGAAUCAUAGUACAAAAAGGACAAAGCACCGGGUGAUGACCCCUCCUCUGAAGUCAUCGUGAAAAACUCAAGUAAUUUACUAGUAUUUCAGUCAACAGAGGAUUGAGCAUCA
B4: chr10:35314101:35314102:-_ENSG00000108094_ENST00000537177|hu_mus|motif|central (ssRNA)
RNA: GGGAGUUCUACAGUCCGACGAUCUUCACCUGUACAGAGAUAAUGCAACCAUGUCAGCUUCCGUCCACUGAAAUGCUGGCGGUAAAACAAUUCAAACAUCUGUACACUUUUCUCUAGCUCUUGGGGAAUUGCAAAUGUAGAUGACAACAGAGGAUUGAGCAUCA
B5: chr10:22825647:22825648:-_ENSG00000150867_ENST00000376573|hu_hu|FALSE|FALSE (ssRNA)
RNA: GGGAGUUCUACAGUCCGACGAUCUCAUCAUUAUUAUCUUCAUUAUUCUGAAUACUGUCUCACAUCUUUCAACUCCAAAAAAAAAAAAAAAAAAAAAAAACUGAUCCACAGUUUGUUGUGUGAUGCCAACACGGUGCCUGACAUCAACAGAGGAUUGAGCAUCA
B6: chr2:203071830:203071831:-_ENSG00000116030_ENST00000392246|hu_hu|FALSE|FALSE (ssRNA)
RNA: GGGAGUUCUACAGUCCGACGAUCAGGGGACUGAGGCUUGAUCACCAAAAAUCAGCACAAUGAAAACAAACAAUAAUGAAUAAUGAGCACUAGAAUUCAAAUUACCAGAUGUUUCAAAGAGAUGGGGUGCCAGUUUUCAAUUCCCAACAGAGGAUUGAGCAUCA
B7: chrX:153994619:153994620:+_ENSG00000130826_ENST00000369550|hu_mus|FALSE|FALSE (ssRNA)
RNA: GGGAGUUCUACAGUCCGACGAUCUCCAACAUACUCUUUGCCUGCACUCUGUUGUGAUUUCACCAAACGAGUGGCUCGUUCAAUGCACACAAUUAAACAACCAGUCACUUUGGGAUCUAGUGUGCCACUGUGGCCAGUCUUCUCCAACAGAGGAUUGAGCAUCA
B8: chr19:60013232:60013233:-_ENSMUSG00000040022_ENSMUST00000171986|mus_hu|FALSE|FALSE (ssRNA)
RNA: GGGAGUUCUACAGUCCGACGAUCCUUAUCUUUUAACUUUGCAAAAGGAGAUCUGGUUUUGUCCUUCAUUGAUAAGUCAAACAUACUUGCGGUCAUAUUGUUCCUCAUAAACUGAAUAUUGACCUUUAUCUCACCCCUGUUUUUCAACAGAGGAUUGAGCAUCA
B9: chr18:43482294:43482295:-_ENSMUSG00000024501_ENSMUST00000121805|mus_mus|FALSE|FALSE (ssRNA)
RNA: GGGAGUUCUACAGUCCGACGAUCUGACAGAGUUUUGCCUAGCAUUUGAGAGGCCCUGGACUCAAUUGUCCAGCUCUACAAAAUGAAAUAAACAGAAAUUCCCCACCUCAAAAAAAAAAAACAACAACAACAACAACAAAAAACCAACAGAGGAUUGAGCAUCA
B10: chr5:180275300:180275301:-_ENSG00000196670_ENST00000512132|hu_hu|FALSE|FALSE (ssRNA)
RNA: GGGAGUUCUACAGUCCGACGAUCUCAUCAUCACUGCCCCCUCCCAAACCAAUUACAUCAAGUUUAUACUUAAAGACCACUAAUAUUAAAUAAAUUUAUAUUCCCUGAAACCUAUCCUCCCUGAAUUUGCCUGUUGGAGGCCCUCAACAGAGGAUUGAGCAUCA
B11: chr9:88635815:88635816:+_ENSG00000135040_ENST00000361671|hu_hu|FALSE|FALSE (ssRNA)
RNA: GGGAGUUCUACAGUCCGACGAUCUCCUCCUGCCAAUAACUUCAUAACCACAAAGUUGGGUUUGGCAACCUUUAAAAUUCUAUUAACCUCAUGGUCCGGGUUAGGAAUAUUUUCCAAUAUCAUUUUUGCCUGUUGAAAGUGCUUCAACAGAGGAUUGAGCAUCA
B12: chr2:203071915:203071916:-_ENSG00000116030_ENST00000392246|hu_hu|motif|central (ssRNA)
RNA: GGGAGUUCUACAGUCCGACGAUCCAAAGAGAUGGGGUGCCAGUUUUCAAUUCCGUUUUGAACACCACAUUACAAAAGAACGGUUUUUAAAAAUAAAAAAGGAUUGAGGGAAAAGAAAAAAAAUAAAAAGAAUAUCUAAACUGUCAACAGAGGAUUGAGCAUCA
B13: chr2:203071915:203071916:-_ENSG00000116030_ENST00000392246|hu_hu|FALSE|FALSE (ssRNA)
RNA: B12 RNA with G81U, G82A
B14: chr7:17500836:17500837:-_ENSMUSG00000019370_ENSMUST00000019514|mus_mus|FALSE|FALSE (ssRNA)
RNA: GGGAGUUCUACAGUCCGACGAUCUGAACUGAACACAAUAUUGCCCGGUUUGUUUGUUUGUUUAAAAAAAAAAAAAAAAAAGGAAAAACAAAAAACCAAAAUAAAACCCCGAAACAUUCCGCAAAGUCCACAGCCUCACGCCUACAACAGAGGAUUGAGCAUCA
B15: chr6:74304526:74304527:-_ENSG00000119899_ENST00000355773|hu_hu|motif|central (ssRNA)
RNA: GGGAGUUCUACAGUCCGACGAUCUAAUUAAGCAAAGGUAUCAGGAGGUCUGUUUCAGCUCAUUCCCUUUAGUAUGGCCCGGAAAAAUCAACAGAACUGUCCUACUUCAUGUUGCCCGACUAGCAGGCAGGUAUGUGAACCUAACAACAGAGGAUUGAGCAUCA
B16: 6859137_6859426_438_3pUTR_ENSG00000089693_ENST00000435120|human|control|control (ssRNA)
RNA: GGGAGUUCUACAGUCCGACGAUCGUCUGAAUCCCGAACAGUCCUCCGUGUCUCCCGGAUCCCGCCUGGUGCCGAGCGCAUCUCUGAUGUCUCUUGGUAGACCUUGGGGGCACCAUCACCCGUAUUGGAGUAGGAGAUGACAGUCAACAGAGGAUUGAGCAUCA
B17: chr18:35731670:35731671:+_ENSMUSG00000037236_ENSMUST00000166793|perfect_dup|motif|central (ssRNA)
RNA: GGGAGUUCUACAGUCCGACGAUCUGACCCUGUGAAUCCCUACCGAGAGAUGACUGCUGGAAUGACUUGGACAUUGUAGAACGGUCUCUUGUCUAUUUUAUAGAUCAAAAAAAAAAAAAAAAGUUUUAAAAGAUGGCCAAAAAGCAACAGAGGAUUGAGCAUCA
B18: chr1:39494564:39494565:+_ENSG00000168653_ENST00000372967|hu_hu|hu_hu_hu_mus_True|28_78 (ssRNA)
RNA: GGGAGUUCUACAGUCCGACGAUCAUGCAUUCGCCUCAUCGUUUUGUACCGAAGCAAACACUCUACGAAGUCAUCGAACUCUAUCUUGCACUCCUUUUUCGCCCGGGUAUAACCGAUCCCGUGUGCACACUCUAUCCACUCUUUCAACAGAGGAUUGAGCAUCA
B19: chr7:44244176:44244177:+_ENSG00000106636_ENST00000223369|hu_mus|hu_hu_hu_mus_False|48_48 (ssRNA)
RNA: GGGAGUUCUACAGUCCGACGAUCACUGUCGCUCCGGACGUAGACAUGGCAAAGAUACUCUUGUUCUUUGACAGAAGCUCUGCUGCCUUUCGAUGAGCGUUCCACAAUCAGUUGACUUGUAAAGGUCAUGAAUUCCUGCACACUCAACAGAGGAUUGAGCAUCA
B20: chr2:157388114:157388115:+_ENSMUSG00000067786_ENSMUST00000109526|mus_mus|motif|central (ssRNA)
RNA: GGGAGUUCUACAGUCCGACGAUCUUGGUGGAGGUGGUCCCUGUCUCCAGGAGCUUACAAUCUAGCUGGGGAGACACGGCGGAUGCACACUUAAACCAGUACAAUUAGCGACUACCACAAUAUUGACCACAACUGCUGCGUGAGCAACAGAGGAUUGAGCAUCA
B21: 104620154_104620274_4085_CDS_ENSMUSG00000074994_ENSMUST00000117237|mouse|control|control (ssRNA)
RNA: GGGAGUUCUACAGUCCGACGAUCACCUCCACUUUCAAUAUUUUCCUCAUCUGUAAAACCUUCUAUUGCAACUGUGUCCUGUCCUUUUGCCAACUGGUCUGAAGGAAGACUAUCAAGUUCGAUGGCUGUGGGGGAUUCUGUGGACAACAGAGGAUUGAGCAUCA
B22: chr2:120842339:120842340:+_ENSMUSG00000023572_ENSMUST00000060455|mus_mus|FALSE|FALSE (ssRNA)
RNA: GGGAGUUCUACAGUCCGACGAUCCUUAAGGACAGAGGCUGCCUUUCUAUCGAGCAAACACCCUGUCAAAGCUCCACUUCUAAAAGCAGACGUUAAAAAAACUUAAAAAAUAAAUAGGUAAAGCAGACACUGGAUCGUGGGUGUCAACAGAGGAUUGAGCAUCA
B23: 13689013_13692640_988_3pUTR_ENSMUSG00000022684_ENSMUST00000023365|mouse|control|control (ssRNA)
RNA: GGGAGUUCUACAGUCCGACGAUCCACUCCCAGGGCUCUCACACGCUCCAGCUCCGUGAGGAUGACCCUUCUGUGGCUACUGUUCUCUAUGGUAUAAGGUGCCCUGGAAAACUCUUCUUCUGUCAAAGUUAAAAGCAACCUUCCCAACAGAGGAUUGAGCAUCA
B24: chr1:185089287:185089288:-_ENSG00000121486_ENST00000367506|hu_hu|FALSE|FALSE (ssRNA)
RNA: GGGAGUUCUACAGUCCGACGAUCUGACUGGACAUGGCUUUCUGACUGUCCUCCAGUGUAGGUGGGGGUGCUGUACUUUAAAAGGAUAGAUUUAAACUGCAUCAGAGGUGCAUCUGUGCGUACACCCAUUGGGUCAAAAUGAGUCAACAGAGGAUUGAGCAUCA
B25: chr2:120842339:120842340:+_ENSMUSG00000023572_ENSMUST00000060455|mus_mus|motif|central (ssRNA)
RNA: B22 RNA with U80G, A81G
B26: 158551514_158564203_814_3pUTR_ENSG00000122335_ENST00000367104|human|control|control (ssRNA)
RNA: GGGAGUUCUACAGUCCGACGAUCCACCCUUCUGAGCAGCUAGACUCUGACUGCUUUCACUAAGAGCCAAAGAUGUAAAAUACUGGAUACACUCAUCUAGCUCUGUUUGAGGUAAGGAAGCCAGCAACUGUCUGAGCUCUUCUUCAACAGAGGAUUGAGCAUCA

What follows are binders tested against T1, UNK ZnF1-3 (assay: nsRBNS (natural sequence RNA bind-n-seq); RBNS binding buffer (assumed for nsRBNS): 25 mM Tris pH 7.5, 150 mM KCl, 3 mM MgCl2, 0.01% Triton X-100, 500 ug/ml BSA, 20 U/ml SUPERase-In, 4 C; UNK is unkempt and MSI1 is Musashi-1; names of the RNAs are library labels; protein concentration not given here; high values mean tight binding).

Binder	binding signal [enrichment R]
B1	0.906
B2	0.464
B3	0.978
B4	0.886
B5	5.07
B6	3.55
B7	0.751
B8	0.548
B9	3.06
B10	3.55
B11	1.04
B12	20.1
B13	32.1
B14	6.58
B15	0.917
B16	0.67
B17	3.64
B18	0.645
B19	0.634
B20	1.28
B21	0.848
B22	5.28
B23	0.702
B24	0.951
B25	3.71
B26	0.91
